# Assay results from PubChem BioAssay (NCATS).
# Several values for one entry are separate records, joined by “and”; a condition that tells them apart may be missing. Equal entries are not always repeated. A number with no mark means an inactive call. Results filed as inconclusive are left out. Where a structure was tested more than once in an assay, its records may differ in their call. Activity calls are given as the source filed them. Unless noted, the call rests on the fitted dose curve.
# What was measured:
# [1] = AP1 Signaling Pathway (AID 357; active means well fitted curve in either direction with a large enough effect, not every such curve was filed as active;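 further: ME-180 reporter cells stimulated with EGF at its EC50 level; on the % scale 0 is the no-effect control and ±100 the full control effect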)
# How it was run: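 A ratiometric CCF4 readout (405 nm excitation; 460 and 530 nm emission) quantified AP-1-driven beta-lactamase in ME-180 cells after 5 h with compound and EC50 EGF; AC50 values were derived for activators and inhibitors.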
# [2] = biological target: Cytochrome P450 1A2 (Homo sapiens) (UniProt P05177); assay: p450-cyp1a2 (AID 410); further: potency means the concentration at half of the fitted maximal effect;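 on activity change, negative = inhibition: -100% = full effect of reference inhibitor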
# Sequence of Cytochrome P450 1A2 (Homo sapiens) (P05177 whole entry, looked up): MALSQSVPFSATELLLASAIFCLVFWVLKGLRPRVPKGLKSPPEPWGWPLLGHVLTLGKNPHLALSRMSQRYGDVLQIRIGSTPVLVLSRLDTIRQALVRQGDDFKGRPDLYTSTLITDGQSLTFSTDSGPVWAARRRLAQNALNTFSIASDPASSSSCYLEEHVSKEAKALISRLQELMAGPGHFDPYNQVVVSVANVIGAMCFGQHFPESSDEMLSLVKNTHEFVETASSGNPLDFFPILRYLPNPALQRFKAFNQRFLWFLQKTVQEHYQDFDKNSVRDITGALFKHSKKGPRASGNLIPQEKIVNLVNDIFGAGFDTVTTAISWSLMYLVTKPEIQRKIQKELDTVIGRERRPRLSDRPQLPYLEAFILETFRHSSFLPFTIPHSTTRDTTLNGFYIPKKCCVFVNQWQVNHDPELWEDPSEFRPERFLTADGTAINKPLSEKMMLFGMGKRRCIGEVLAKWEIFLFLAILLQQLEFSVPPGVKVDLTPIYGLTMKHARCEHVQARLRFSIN
# How it was run: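 Human CYP1A2 (20nM) demethylated Luciferin-ME at its Km (100uM) in 100mM KPO4. After 10 min compound preincubation, NADPH regeneration ran the reaction 60 min at room temperature. Luciferin was read by luminescence, normalized to 57 uM furafylline.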
# [3] = Stat Signaling Pathway (AID 446; active means well fitted curve in either direction with a large enough effect, not every such curve was filed as active;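 further: ME-180 cervical cancer cells given 40 pM IL-6 alongside compound; SIE-controlled beta-lactamase reporter measured as 460/530 nm FRET emission ratio; on the % scale 0 is the no-effect control and ±100 the full control effect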); conditions: ME-180 (cervical carcinoma) SIE beta-lactamase reporter, IL-6 stimulated, 5 h; at 38 µM (top of the series) unless noted
# How it was run: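 IL-6/STAT signaling read in ME-180 cells via an SIE beta-lactamase reporter. Stimulus was 40 pM IL-6 (its AC50) for 5 hrs, so both activation and inhibition register.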
# [4] = biological target: Glucocorticoid receptor (Homo sapiens) (UniProt P04150); assay: GR-GFP Redistribution (AID 450;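 active means compounds whose dose series gives a full or clear partial fitted curve of increased nuclear translocation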; further: potency means the concentration at half of the fitted maximal effect); conditions: U2OS GR-GFP nuclear translocation, laser cytometry, 2 h
# Sequence of Glucocorticoid receptor (Homo sapiens) (P04150 whole entry, looked up, the tested form may be a part): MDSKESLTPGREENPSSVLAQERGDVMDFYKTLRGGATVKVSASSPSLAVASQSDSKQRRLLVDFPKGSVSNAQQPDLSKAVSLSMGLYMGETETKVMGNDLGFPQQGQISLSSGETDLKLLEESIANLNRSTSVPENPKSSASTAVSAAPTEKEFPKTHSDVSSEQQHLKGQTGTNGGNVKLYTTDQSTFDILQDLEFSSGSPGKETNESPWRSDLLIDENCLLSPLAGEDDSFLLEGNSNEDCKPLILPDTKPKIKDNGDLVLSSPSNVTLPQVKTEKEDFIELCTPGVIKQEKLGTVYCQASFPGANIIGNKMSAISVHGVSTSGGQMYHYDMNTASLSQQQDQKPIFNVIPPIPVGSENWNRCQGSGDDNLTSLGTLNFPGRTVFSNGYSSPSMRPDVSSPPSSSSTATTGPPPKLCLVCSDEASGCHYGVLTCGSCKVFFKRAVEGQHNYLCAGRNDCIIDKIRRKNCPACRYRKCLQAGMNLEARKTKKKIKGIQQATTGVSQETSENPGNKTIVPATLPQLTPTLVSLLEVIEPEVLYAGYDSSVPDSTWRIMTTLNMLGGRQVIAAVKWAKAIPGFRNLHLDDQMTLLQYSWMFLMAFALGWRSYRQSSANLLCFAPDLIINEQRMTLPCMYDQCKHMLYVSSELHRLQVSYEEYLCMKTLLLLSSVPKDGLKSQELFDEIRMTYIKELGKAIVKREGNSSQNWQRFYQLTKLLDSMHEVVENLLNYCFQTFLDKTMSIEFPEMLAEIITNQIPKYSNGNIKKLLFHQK
# [5] = biological target: Glucocorticoid receptor (Homo sapiens) (UniProt P04150); assay: GR-EFC Redistribution (AID 451); conditions: CHO-K1 GR-EFC translocation, beta-gal luminescence, 2 h; further: potency means the concentration at half of the fitted maximal effect
# How it was run: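 CHO-K1 cells expressing nuclear EA and GR-ED fragments of b-gal; compounds titrated up to 46 uM final, 2 h at 37 C. GR nuclear translocation read as complemented b-gal luminescence after 1 h RT detection.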
# [6] = biological target: Mitogen-activated protein kinase 10 (Mus musculus) (UniProt Q61831); assay: JNK3 AlphaScreen Assay (AID 530; active means well fitted curve in either direction with a large enough effect, not every such curve was filed as active;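 further: kinase came from lysate of stimulated human HepG2 cells; signal reports phosphorylation of biotinylated GST-cJun 1-79 at Ser73 with 10 µM ATP; on the % scale 0 is the no-effect control and ±100 the full control effect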)
# How it was run: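 qHTS format: compounds tested as titrations against IL-1beta/TNF-alpha-activated HepG2 lysate JNK3 with biotin-GST-cJun substrate and 10 uM ATP at room temperature. Loss of anti-phospho-cJun AlphaScreen signal indicates inhibition.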
# [7] = biological target: 3',5'-cyclic-AMP phosphodiesterase 4B (Homo sapiens) (UniProt Q07343); assay: qHTS Assay for Inhibitors of PDE-IV (AID 607; active means well fitted activation curve with a large enough effect in the main read-out, with a control signal flat, not every such curve was filed as active; further: potency means the concentration at half of the fitted maximal effect)
# Sequence of 3',5'-cyclic-AMP phosphodiesterase 4B (Homo sapiens) (Q07343 whole entry, looked up): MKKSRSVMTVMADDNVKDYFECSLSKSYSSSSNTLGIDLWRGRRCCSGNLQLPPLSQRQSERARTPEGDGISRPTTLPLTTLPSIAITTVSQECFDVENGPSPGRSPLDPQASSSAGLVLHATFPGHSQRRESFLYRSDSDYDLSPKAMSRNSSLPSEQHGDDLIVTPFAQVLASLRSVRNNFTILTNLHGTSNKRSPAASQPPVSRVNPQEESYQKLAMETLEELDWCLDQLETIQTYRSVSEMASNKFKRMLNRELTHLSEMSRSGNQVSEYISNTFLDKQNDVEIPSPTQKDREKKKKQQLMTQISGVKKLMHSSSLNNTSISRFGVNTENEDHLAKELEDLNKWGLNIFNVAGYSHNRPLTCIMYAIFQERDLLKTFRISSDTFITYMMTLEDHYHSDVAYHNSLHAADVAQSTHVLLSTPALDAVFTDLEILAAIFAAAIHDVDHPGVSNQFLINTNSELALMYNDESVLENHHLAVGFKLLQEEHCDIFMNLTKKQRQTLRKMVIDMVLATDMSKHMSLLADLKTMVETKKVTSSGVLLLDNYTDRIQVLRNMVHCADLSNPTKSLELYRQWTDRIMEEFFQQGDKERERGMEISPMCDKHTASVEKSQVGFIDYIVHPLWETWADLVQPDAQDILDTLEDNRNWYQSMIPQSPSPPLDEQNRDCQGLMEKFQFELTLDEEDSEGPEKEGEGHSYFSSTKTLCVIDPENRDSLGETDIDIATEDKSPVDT
# How it was run: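 Live HEK293 cells with a modified cyclic nucleotide-gated (CNG) channel report intracellular cAMP via membrane-potential dye fluorescence (ex 535/em 590 nm). Endogenous PDE-IV was targeted. Compounds were tested at up to 22.9 uM final; RO 20-1724 100 uM served as control.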
# [8] = NFAT Signaling Pathway (AID 444; active means well fitted curve in either direction with a large enough effect, not every such curve was filed as active;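 further: carbachol stimulus at about its EC50 of 1 µM final; on the % scale 0 is the no-effect control and ±100 the full control effect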); conditions: Jurkat NFAT-bla M1, carbachol, beta-lactamase ratio, 5 h; at 38 µM (top of the series) unless noted
# How it was run: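 Jurkat cells with NFAT-driven β-lactamase reporter and co-expressed M1 receptor, stimulated with carbachol (final 1 uM, ~EC50), compound titration, 5 h at 37 °C. CCF4 loaded 1 h at RT; 460/530 nm ratio gave %activity and AC50.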
# [9] = biological target: Lysosomal acid glucosylceramidase (Homo sapiens) (UniProt P04062); assay: Glucocerebrosidase-p2 (AID 348; in the data active means potency below about 10 µM; further: potency means the concentration at half of the fitted maximal effect); conditions: purified GBA, blue fluorogenic substrate, 40 min
# Sequence of Lysosomal acid glucosylceramidase (Homo sapiens) (P04062 whole entry, looked up): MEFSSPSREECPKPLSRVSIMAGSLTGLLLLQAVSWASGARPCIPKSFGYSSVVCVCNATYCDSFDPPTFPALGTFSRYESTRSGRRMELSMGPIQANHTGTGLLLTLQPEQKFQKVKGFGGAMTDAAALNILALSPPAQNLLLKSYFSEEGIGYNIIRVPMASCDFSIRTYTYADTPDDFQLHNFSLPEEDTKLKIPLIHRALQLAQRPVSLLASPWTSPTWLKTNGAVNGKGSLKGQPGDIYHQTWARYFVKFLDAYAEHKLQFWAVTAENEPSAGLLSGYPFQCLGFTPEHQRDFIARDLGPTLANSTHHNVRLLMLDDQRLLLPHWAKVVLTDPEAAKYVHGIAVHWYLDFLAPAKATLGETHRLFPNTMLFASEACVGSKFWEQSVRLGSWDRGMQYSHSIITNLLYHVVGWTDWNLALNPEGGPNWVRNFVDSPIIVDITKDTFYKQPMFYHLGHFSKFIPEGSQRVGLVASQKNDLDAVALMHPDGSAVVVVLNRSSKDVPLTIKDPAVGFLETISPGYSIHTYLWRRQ
# How it was run: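 Compounds titrated from 0.6 nM upwards against 0.2 nM enzyme in pH 5.9 citric acid/KH2PO4, taurocholate, tween-20; blue fluorogenic substrate 80 uM, 40 min room temperature, stopped and read Ex 365/Em 440 for AC50.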
# [10] = Cell Viability - BJ (AID 421); conditions: BJ fibroblast viability, qHTS;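 further: potency means the concentration at half of the fitted maximal effect; cells exposed to compound for 40 hours at 37 °C before readout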
# How it was run: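 Quantitative HTS: ATP depletion in BJ cells after 40 hr compound exposure in complete culture medium, detected with CellTiter-Glo; AC50 from standard Hill fits.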
# [11] = Cell Viability - HepG2 (AID 433); conditions: qHTS;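 further: potency means the concentration at half of the fitted maximal effect; potency for ATP loss meaning cytotoxicity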
# How it was run: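 HepG2 hepatocellular carcinoma cells (1500/well) were treated with compounds for 40 h at 37 °C in complete medium; intracellular ATP was read by CellTiter-Glo luminescence. Data were normalized to DMSO and 100 uM tamoxifen, and AC50 came from Hill fits.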
# [12] = Cell Viability - MRC5 (AID 434); conditions: MRC5 lung fibroblast viability, qHTS;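 further: potency means the concentration at half of the fitted maximal effect; potency reflects cytotoxicity seen as loss of intracellular ATP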
# How it was run: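 MRC5 normal human lung fibroblasts, 1500 cells/well, exposed to compound for 40 hr at 37 C. Cellular ATP was read by CellTiter-Glo luminescence; data normalized to DMSO and 100 uM tamoxifen, with AC50 from Hill fits.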
# [13] = Cell Viability - N2a (AID 540; active means well fitted curve in the direction sought with a large enough effect; an effect the other way counts as inactive or inconclusive;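 further: plate controls were DMSO alone for no effect and tamoxifen control for full effect; nearly all actives have a fitted effect of over 45% in size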); conditions: N2a mouse neuroblastoma cell viability; activity change, negative = cytotoxicity: at 92.2 µM (top of the series)
# How it was run: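 Mouse neuroblastoma N2a cells (1500/well) were preincubated 5 hr at 37 °C, then exposed to compounds for 40 hr at 37 °C in complete medium. Viability was read as intracellular ATP by CellTiter-Glo luminescence; AC50 from Hill fits.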
# [14] = Cell Viability - NIH 3T3 (AID 541; active means well fitted curve in the direction sought with a large enough effect; an effect the other way counts as inactive or inconclusive;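 further: plate controls were DMSO alone for no effect and tamoxifen positive control for full effect; nearly all actives have a fitted effect of over 25% in size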); conditions: NIH 3T3 cell viability, qHTS
# How it was run: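 NIH 3T3 mouse embryo fibroblasts (1000 cells/well) were plated in complete medium and treated with compound for 40 hr at 37 °C. Viability was read as intracellular ATP by CellTiter-Glo luminescence; AC50 values came from Hill-equation fits of concentration-response data.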
# [15] = Cell Viability - HUV-EC-C (AID 542; active means well fitted curve in the direction sought with a large enough effect; an effect the other way counts as inactive or inconclusive; further: on the % scale 0 is the no-effect control and ±100 the full control effect; nearly all actives have a fitted effect of over 35% in size)
# How it was run: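 HUV-EC-C normal human vascular endothelial cells, 1000 cells/well, pre-incubated 5 hr at 37 °C, then exposed to compounds for 40 hr at 37 °C in complete medium. Viability measured as intracellular ATP by CellTiter-Glo luminescence; AC50 from Hill fits.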
# [16] = Cell Viability - H-4-II-E (AID 543; active means well fitted curve in the direction sought with a large enough effect; an effect the other way counts as inactive or inconclusive; further: on the % scale 0 is the no-effect control and ±100 the full control effect; nearly all actives have a fitted effect of over 35% in size)
# How it was run: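 Rat hepatoma H-4-II-E cells (1500/well) were plated, incubated 5 hr at 37 °C, then exposed to compounds for 40 hr at 37 °C. Cellular ATP was read by CellTiter-Glo luminescence; AC50 came from Hill-equation fits of concentration-response data.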
# [17] = Cell Viability - SH-SY5Y (AID 544; active means well fitted curve in the direction sought with a large enough effect; an effect the other way counts as inactive or inconclusive; further: nearly all actives have a fitted effect of over 55% in size; further: potency means the concentration at half of the fitted maximal effect)
# How it was run: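 Human neuroblastoma SH-SY5Y cells (1500/well) in complete medium were exposed to compounds for 40 hr at 37 °C; intracellular ATP was then quantified by CellTiter-Glo luminescence after 20 min at room temperature. AC50 came from Hill-equation concentration-response fits.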
# [18] = Cell Viability - Renal Proximal Tubule (AID 545; active means well fitted curve in the direction sought with a large enough effect; an effect the other way counts as inactive or inconclusive;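 further: 0% = DMSO only and -100% = 100 µM tamoxifen; nearly all actives have a fitted effect of over 40% in size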); conditions: renal proximal tubule cells viability; activity change, negative = cytotoxicity: at 91.7 µM (top of the series)
# How it was run: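 Primary rat renal proximal tubule cells (1000/well) were treated with compounds for 40 hr at 37 °C in complete medium. Intracellular ATP was measured by CellTiter-Glo luminescence, and AC50 values came from Hill-equation fits of concentration-response data.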
# [19] = Cell Viability - Mesenchymal (AID 546; active means well fitted curve in the direction sought with a large enough effect; an effect the other way counts as inactive or inconclusive;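 further: cells exposed to compound for 40 hours before reading; 0% = DMSO only and -100% = 100 µM tamoxifen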)
# How it was run: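 Human kidney mesenchymal cells from normal renal glomeruli, 1000 cells/well, rested 5 hr at 37 °C, then treated 40 hr at 37 °C in complete medium. Cellular ATP read by CellTiter-Glo luminescence; AC50 from Hill-equation fits.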
# [20] = Cell Viability - Jurkat (AID 426;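 active means dose-dependent loss of cell ATP signal giving a full or clear fitted curve, ranked by lower potency value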; further: potency means the concentration at half of the fitted maximal effect); conditions: qHTS
# How it was run: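 Jurkat (clone E6-1, human T-cell leukemia) cells, 5000/well in complete medium, were exposed to compound for 40 hr at 37 °C. Viability was read as intracellular ATP by CellTiter-Glo luminescence; AC50 came from Hill fits of concentration-response data.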
# [21] = activity change, negative = cytotoxicity: at 92.2 µM (top of the series)
compound,measurement,setting,value
C[C@@H]1[C@@H]2Cc3ccc(O)cc3[C@@]1(C)CCN2CC1CC1,outcome,[1],inactive
same,Potency,[2],inactive
same,"activity, negative = inhibition",[3],-18.1%
same,Potency,[4],> 46 µM
same,Potency,[5],> 46 µM
same,outcome,[6],inactive
same,Potency,[7],inactive
c1ccc2c(N3CCNCC3)cccc2c1,outcome,[1],inactive
same,Potency,[2],10 µM (active)
same,"activity change, negative = inhibition",[8],-26.6%
same,Potency,[4],> 46 µM
same,Potency,[5],> 46 µM
same,Potency,[7],inactive
C[N+](C)(C)CC#CCN1CCCC1=O,outcome,[1],inactive
same,Potency,[2],inactive
same,Potency,[4],> 46 µM
same,Potency,[5],> 46 µM
C[C@@H]1O[C@H](C[N+](C)(C)C)CS1,outcome,[1],inactive
same,Potency,[2],inactive
same,Potency,[4],> 46 µM
same,Potency,[5],> 46 µM
same,outcome,[6],inactive
same,Potency,[7],1.26 µM (active)
Nc1ccc(CCN2CCN(c3cccc(C(F)(F)F)c3)CC2)cc1,outcome,[1],inactive
same,Potency,[2],10 µM (active)
same,Potency,[4],> 46 µM
same,Potency,[5],> 46 µM
same,Potency,[7],inactive
CC(C)(C)c1cc(O)ccc1O,Potency,[9],> 11.4 µM
same,"activity change, negative = inhibition",[1],7.46% [at 7.69 µM]
same,"activity change, negative = inhibition",[2],-8.4% [at 11.4 µM]
same,Potency,[10],> 92 µM
same,Potency,[11],> 92 µM
same,Potency,[12],> 92 µM
same,"activity change, negative = inhibition",[8],-2.58% [at 7.69 µM]
same,"activity, negative = inhibition",[3],-2.67% [at 7.69 µM]
same,Potency,[4],> 46 µM
same,Potency,[5],> 9.22 µM
same,Potency,[13],inactive
same,"activity change, negative = cytotoxicity",[14]; [21],-106% (active)
same,"activity change, negative = cytotoxicity",[14]; at 92.2 µM (top of the series),-22.3%
same,Potency,[15],inactive
same,Potency,[16],inactive
same,Potency,[17],10 µM (active) and 12.6 µM (active)
same,Potency,[18],inactive
same,Potency,[19],inactive
same,Potency,[7],inactive
C[C@@H](Cc1ccccc1)NCCC(c1ccccc1)c1ccccc1,outcome,[1],inactive
same,"activity, negative = inhibition",[3],-3.28% [at 17.2 µM]
CCS(=O)(=O)Nc1cccc(C(=C2CCCCC2)c2cnc[nH]2)c1,outcome,[1],inactive
same,Potency,[2],0.316 µM (active)
same,"activity change, negative = inhibition",[8],4.67%
same,"activity, negative = inhibition",[3],-26.3%
same,Potency,[4],> 46 µM
same,Potency,[5],> 46 µM
same,outcome,[6],inactive
same,Potency,[7],inactive
CCCN(CCC)C1Cc2cc(OC)c(OC)cc2C1,outcome,[1],inactive
same,Potency,[2],inactive
same,Potency,[4],> 46 µM
same,Potency,[5],> 46 µM
same,Potency,[7],inactive
CN1[C@@H]2CC[C@H]1CC(OC1c3ccccc3CCc3ccccc31)C2 (some centres undefined),Potency,[2],inactive
same,"activity change, negative = inhibition",[8],-67.9% [at 17.2 µM] (active)
same,Potency,[4],> 20.6 µM
same,Potency,[5],> 20.6 µM
CCCN(CCC)CCc1c[nH]c2ccc(C(N)=O)cc12,outcome,[1],inactive
same,Potency,[2],15.8 µM (active)
same,"activity change, negative = inhibition",[8],-26.6%
same,Potency,[4],> 46 µM
same,Potency,[5],> 46 µM
same,Potency,[7],inactive
CCC(=O)O[C@@](Cc1ccccc1)(c1ccccc1)[C@@H](C)CN(C)C,Potency,[2],inactive
same,"activity change, negative = inhibition",[8],-25.8% [at 17.2 µM]
same,"activity, negative = inhibition",[3],5.74% [at 17.2 µM]
CC(C)(C)c1cc(C=C(C#N)C#N)cc(C(C)(C)C)c1O,Potency,[2],10 µM (active)
same,"activity change, negative = inhibition",[8],-108% (active)
same,Potency,[4],> 46 µM
same,Potency,[5],> 46 µM
same,outcome,[6],inactive
OCc1cnc[nH]1,Potency,[2],inactive
same,"activity change, negative = inhibition",[8],7.81%
same,Potency,[4],> 46 µM
same,Potency,[5],> 46 µM
same,Potency,[7],inactive
ClC(Cl)(Cl)Cl,Potency,[10],> 92 µM
same,Potency,[20],> 92 µM
same,Potency,[11],> 92 µM
same,Potency,[12],> 92 µM
same,outcome,[6],inactive
same,Potency,[13],inactive
same,Potency,[14]; [21],inactive
same,Potency,[15],inactive
same,Potency,[16],inactive
same,Potency,[17],inactive
same,Potency,[18],inactive
same,Potency,[19],inactive
CC(C)NP(=O)(NC(C)C)OP(=O)(NC(C)C)NC(C)C,Potency,[2],inactive
same,"activity change, negative = inhibition",[8],-0.786%
same,Potency,[4],> 46 µM
same,Potency,[5],> 46 µM
same,outcome,[6],inactive
same,Potency,[7],inactive
CC(=O)NBr,Potency,[2],inactive
same,"activity change, negative = inhibition",[8],-0.158%
same,Potency,[4],> 46 µM
same,Potency,[5],> 46 µM
same,outcome,[6],inactive
same,Potency,[7],inactive
O=c1ccc2[nH]cc(C3=CCNCC3)c2[nH]1,Potency,[2],inactive
same,Potency,[4],> 46 µM
same,Potency,[5],> 46 µM
same,outcome,[6],inactive
same,Potency,[7],inactive
c1ccc2c(c1)[I+]c1ccccc1-2,Potency,[2],126 nM (active) and 20 nM (active)
same,"activity change, negative = inhibition",[8],-17.4%
same,Potency,[4],> 46 µM
same,Potency,[5],> 46 µM
same,outcome,[6],inactive
same,Potency,[7],inactive
CN(N=O)c1cc(O)ccc1O,Potency,[2],31.6 µM (active)
same,"activity change, negative = inhibition",[8],0.498%
same,Potency,[4],> 46 µM
same,Potency,[5],> 46 µM
same,Potency,[7],inactive
NC(=O)CI,Potency,[2],31.6 µM (active)
same,"activity change, negative = inhibition",[8],6.62%
same,outcome,[6],inactive
same,Potency,[7],inactive
NNC(=O)c1ccc(O)cc1,Potency,[2],inactive
same,"activity change, negative = inhibition",[8],-6.3%
same,Potency,[4],> 46 µM
same,Potency,[5],> 46 µM
same,Potency,[7],inactive
N#CC(C#N)=Cc1cc(O)c(O)c(O)c1,Potency,[2],inactive
same,"activity change, negative = inhibition",[8],-8.53%
same,Potency,[4],> 46 µM
same,Potency,[5],> 46 µM
same,Potency,[7],inactive
CCCn1c(C)c(C(=O)c2ccc3ccccc3c2)c2ccccc21,Potency,[2],6.31 µM (active)
same,Potency,[4],> 46 µM
same,Potency,[5],> 46 µM
same,outcome,[6],inactive
same,Potency,[7],inactive
